# From the supplement of paper PMC6658780
# Structures can show the parent of a compound that is named as a salt. ± gives the standard deviation of the averaged measurements.
# How the values were obtained:
# [1] = test system: Escherichia coli ATCC BAA-2469; test: percent growth inhibition of drug + antibiotic vs DMSO control; higher = more growth inhibition
# Method: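 Prestwick drugs tested at 20 uM and 7 uM with an antibiotic at 0.125x MIC (16 mg/L when MIC >128 mg/L) against E. coli ATCC BAA-2469 (NDM-1) in CAMHB, 384-well plates, duplicate runs. Percent growth inhibition was computed from OD600 (24 h minus 0 h) relative to DMSO wells. Drug + DMSO-only wells are also given. […]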
# [2] = test system: Klebsiella pneumoniae KPC-119; test: percent growth inhibition of drug alone vs DMSO control; higher = more growth inhibition; conditions: antibiotic (0.125x MIC): none (0.1% DMSO)
# [3] = test system: Klebsiella pneumoniae KPC-119; test: percent growth inhibition of drug + antibiotic vs DMSO control; higher = more growth inhibition
# [4] = antibiotic (0.125x MIC): ciprofloxacin, 7 µM
# [5] = antibiotic (0.125x MIC): gentamicin, 20 µM
# [6] = antibiotic (0.125x MIC): colistin, 7 µM
# [7] = antibiotic (0.125x MIC): colistin, 20 µM
# [8] = antibiotic (0.125x MIC): gentamicin, 7 µM
# [9] = antibiotic (0.125x MIC): meropenem, 7 µM
compound,measurement,setting,value
CC(C)(C)C(=O)OCOC(=O)[C@@H]1N2C(=O)[C@@H](/N=C/N3CCCCCC3)[C@H]2SC1(C)C [Pivmecillinam hydrochloride],percent growth inhibition,[1]; [4],2.89 ± 3.3%
Nc1ncn(C2OC(CO)C(O)C2O)c(=O)n1 (configuration not stated) [Azacytidine-5],percent growth inhibition,[1]; [4],99.1 ± 2.6%
same,percent growth inhibition,"[1]; antibiotic (0.125x MIC): ciprofloxacin, 20 µM",101 ± 3%
Clc1cccc(Cl)c1NC1=NCCN1 [Clonidine hydrochloride],percent growth inhibition,[1]; [5],-0.49 ± 2.6%
Cc1c(OCC(F)(F)F)ccnc1C[S+]([O-])c1nc2ccccc2[nH]1 (configuration not stated) [Lansoprazole],percent growth inhibition,[1]; [5],12.5 ± 18%
CC1CCc2c(N3CCC(O)CC3)c(F)cc3c(=O)c(C(=O)O)cn1c23 (configuration not stated) [Nadifloxacin],percent growth inhibition of drug alone,[2]; 7 µM,6.2 ± 4.4%
same,percent growth inhibition of drug alone,[2]; 20 µM,36 ± 4.7%
same,percent growth inhibition,[3]; [6],82.4 ± 20%
same,percent growth inhibition,[3]; [7],98.1 ± 1.5%
CO[C@@]1(NC(=O)Cc2cccs2)C(=O)N2C(C(=O)O)=C(COC(N)=O)CS[C@@H]21 [Cefoxitin sodium salt],percent growth inhibition of drug alone,[2]; 7 µM,5.37 ± 2%
same,percent growth inhibition of drug alone,[2]; 20 µM,7.08 ± 6.2%
same,percent growth inhibition,[3]; [8],8.4 ± 13%
O=C1NCN(c2ccccc2)C12CCN(CCCC(c1ccc(F)cc1)c1ccc(F)cc1)CC2 [Fluspirilen],percent growth inhibition of drug alone,[2]; 7 µM,-0.668 ± 2.3%
same,percent growth inhibition of drug alone,[2]; 20 µM,-1.04 ± 3.2%
same,percent growth inhibition,[3]; [6],4.99 ± 4%
same,percent growth inhibition,[3]; [7],96.4 ± 1.1%
CO[C@@H]1[C@@H](OC(N)=O)[C@@H](O)[C@H](Oc2ccc3c(O)c(NC(=O)c4ccc(O)c(CC=C(C)C)c4)c(=O)oc3c2C)OC1(C)C [Novobiocin sodium salt],percent growth inhibition of drug alone,[2]; 7 µM,0.874 ± 4.5%
same,percent growth inhibition of drug alone,[2]; 20 µM,5.13 ± 1.4%
same,percent growth inhibition,[3]; [6],34.1 ± 0.68%
same,percent growth inhibition,[3]; [7],98.55 ± 0.69%
COc1cnc(NS(=O)(=O)c2ccc(N)cc2)nc1 [Sulfameter],percent growth inhibition of drug alone,[2]; 7 µM,-1.55 ± 2.6%
same,percent growth inhibition of drug alone,[2]; 20 µM,-0.515 ± 1.5%
same,percent growth inhibition,[3]; [7],-5.03 ± 15%
C/C(=C\C(=O)OCCCCCCCCC(=O)O)C[C@@H]1OC[C@H](C[C@@H]2O[C@H]2[C@@H](C)[C@H](C)O)[C@@H](O)[C@H]1O [Mupirocin],percent growth inhibition of drug alone,[2]; 7 µM,1.64 ± 1.8%
same,percent growth inhibition of drug alone,[2]; 20 µM,6.42 ± 0.11%
same,percent growth inhibition,[3]; [8],16.2 ± 3.3%
same,percent growth inhibition,[3]; [5],41.1 ± 2.1%
CC(C)(C)CC(C)(C)c1ccc(OCCOCC[N+](C)(C)Cc2ccccc2)cc1 [Benzethonium chloride],percent growth inhibition of drug alone,[2]; 7 µM,2.21 ± 0.87%
same,percent growth inhibition of drug alone,[2]; 20 µM,2.03 ± 2.5%
same,percent growth inhibition,[3]; [6],4.69 ± 10%
same,percent growth inhibition,[3]; [7],97.15 ± 0.41%
"CC(C)NCC(O)c1ccc(O)c(O)c1 (single isomer, unassigned; (-)) [(-)-Isoproterenol hydrochloride]",percent growth inhibition of drug alone,[2]; 7 µM,0.335 ± 1.6%
same,percent growth inhibition of drug alone,[2]; 20 µM,1.39 ± 1.6%
same,percent growth inhibition,[3]; [7],0.725 ± 1.5%
CCCCCCCCCCCCCCCC[N+](C)(C)CCN(Cc1ccc(OC)cc1)c1ncccn1 [Thonzonium bromide],percent growth inhibition of drug alone,[2]; 7 µM,-1.94 ± 3.1%
same,percent growth inhibition of drug alone,[2]; 20 µM,2.72 ± 1.4%
same,percent growth inhibition,[3]; [7],98.2 ± 3.1%
CCN1CCC[C@H]1CNC(=O)c1c(O)c(Cl)cc(Cl)c1OC [Raclopride],percent growth inhibition of drug alone,[2]; 7 µM,-0.791 ± 2.4%
same,percent growth inhibition of drug alone,[2]; 20 µM,0.378 ± 5.2%
same,percent growth inhibition,[3]; [7],-4.39 ± 0.64%
COc1cccc2c1C(=O)c1c(O)c3c(c(O)c1C2=O)C[C@@](O)(C(C)=O)C[C@@H]3O[C@H]1C[C@H](N)[C@H](O)[C@H](C)O1 [Daunorubicin hydrochloride],percent growth inhibition of drug alone,[2]; 7 µM,5 ± 0.63%
same,percent growth inhibition of drug alone,[2]; 20 µM,5.26 ± 2.2%
same,percent growth inhibition,[3]; [6],-2.48 ± 6.2%
same,percent growth inhibition,[3]; [7],97.24 ± 0.46%
OC(c1cc(C(F)(F)F)nc2c(C(F)(F)F)cccc12)C1CCCCN1 (configuration not stated) [Mefloquine hydrochloride],percent growth inhibition of drug alone,[2]; 7 µM,0.355 ± 6.6%
same,percent growth inhibition of drug alone,[2]; 20 µM,-2.15 ± 1.1%
same,percent growth inhibition,[3]; [6],1.61 ± 13%
CCN(CC)CCOC(=O)C1(C2CCCCC2)CCCCC1 [Dicyclomine hydrochloride],percent growth inhibition of drug alone,[2]; 7 µM,0.63 ± 2%
same,percent growth inhibition of drug alone,[2]; 20 µM,2.04 ± 2.2%
same,percent growth inhibition,[3]; [7],-2.28 ± 7.1%
CC(=O)OCC(=O)[C@@]1(O)CC[C@H]2[C@@H]3CCC4=CC(=O)CC[C@]4(C)[C@@]3(F)[C@@H](O)C[C@@]21C [Fludrocortisone acetate],percent growth inhibition of drug alone,[2]; 7 µM,1.64 ± 0.4%
same,percent growth inhibition of drug alone,[2]; 20 µM,3.28 ± 1.7%
same,percent growth inhibition,[3]; [6],58.4 ± 10%
same,percent growth inhibition,[3]; [7],-6.61 ± 5%
Cc1cc(C(C)(C)CC(C)(C)C)ccc1OCCOCC[N+](C)(C)Cc1ccccc1 [Methyl benzethonium chloride],percent growth inhibition of drug alone,[2]; 7 µM,-1.94 ± 2.4%
same,percent growth inhibition of drug alone,[2]; 20 µM,-2.28 ± 0.9%
same,percent growth inhibition,[3]; [6],22 ± 6.4%
CC1=C(/C=C/C(C)=C/C=C/C(C)=C/C(=O)O)C(C)(C)CCC1 [Retinoic acid],percent growth inhibition of drug alone,[2]; 7 µM,1.08 ± 2.4%
same,percent growth inhibition of drug alone,[2]; 20 µM,0.222 ± 2%
same,percent growth inhibition,[3]; [7],-10.3 ± 2.1%
CCCCOC(=O)c1ccc(N)cc1 [Butamben],percent growth inhibition of drug alone,[2]; 7 µM,-0.672 ± 3.4%
same,percent growth inhibition of drug alone,[2]; 20 µM,-0.688 ± 0.36%
same,percent growth inhibition,[3]; [7],3.33 ± 3%
Oc1c(I)cc(Cl)c2cccnc12 [Clioquinol],percent growth inhibition of drug alone,[2]; 7 µM,12.1 ± 5%
same,percent growth inhibition of drug alone,[2]; 20 µM,44.53 ± 0.32%
same,percent growth inhibition,[3]; [6],47.2 ± 5.2%
same,percent growth inhibition,[3]; [7],98.97 ± 0.28%
Clc1ccc(CCC(Cn2ccnc2)Sc2c(Cl)cccc2Cl)cc1 (configuration not stated) [Butoconazole nitrate],percent growth inhibition of drug alone,[2]; 7 µM,-1.2 ± 2.2%
same,percent growth inhibition of drug alone,[2]; 20 µM,2.34 ± 3.2%
same,percent growth inhibition,[3]; [7],6.76 ± 0.1%
CCn1cc(C(=O)O)c(=O)c2cc(F)c(N3CCN(C)CC3)cc21 [Pefloxacine],percent growth inhibition of drug alone,[2]; 7 µM,12.5 ± 1.1%
same,percent growth inhibition of drug alone,[2]; 20 µM,51.2 ± 3.2%
same,percent growth inhibition,[3]; [8],11.4 ± 19%
COc1nc(C)nc(Cl)c1NC1=NCCN1 [Moxonidine],percent growth inhibition of drug alone,[2]; 7 µM,-0.572 ± 3.2%
same,percent growth inhibition of drug alone,[2]; 20 µM,-0.25 ± 3.1%
same,percent growth inhibition,[3]; [7],-7.57 ± 6.4%
C=C1c2c(Cl)ccc(O)c2C(=O)C2=C(O)[C@]3(O)C(=O)C(C(N)=O)=C(O)[C@@H](N(C)C)[C@@H]3[C@@H](O)[C@H]12.O=C(O)c1cc(S(=O)(=O)O)ccc1O [Meclocycline sulfosalicylate],percent growth inhibition of drug alone,[2]; 7 µM,2.09 ± 6.8%
same,percent growth inhibition of drug alone,[2]; 20 µM,7.24 ± 1.1%
same,percent growth inhibition,[3]; [7],10.3 ± 2.3%
CC(Cc1cccc(C(F)(F)F)c1)NCCOC(=O)c1ccccc1 (configuration not stated) [Benfluorex],percent growth inhibition of drug alone,[2]; 7 µM,1.43 ± 3%
same,percent growth inhibition of drug alone,[2]; 20 µM,-0.224 ± 0.36%
same,percent growth inhibition,[3]; [7],4.58 ± 2.8%
COc1cccc2c1C(=O)c1c(O)c3c(c(O)c1C2=O)C[C@@](O)(C(=O)CO)C[C@@H]3O[C@H]1C[C@H](N)[C@@H](O)[C@H](C)O1 [Epirubicin hydrochloride],percent growth inhibition of drug alone,[2]; 7 µM,-1.63 ± 2.7%
same,percent growth inhibition of drug alone,[2]; 20 µM,-0.106 ± 4.7%
same,percent growth inhibition,[3]; [6],-0.818 ± 0.78%
CS(=O)(=O)c1ccc([C@@H](O)[C@@H](CF)NC(=O)C(Cl)Cl)cc1 [Florfenicol],percent growth inhibition of drug alone,[2]; 7 µM,32.2 ± 2%
same,percent growth inhibition of drug alone,[2]; 20 µM,96.46 ± 0.59%
same,percent growth inhibition,[3]; [6],97.49 ± 0.25%
same,percent growth inhibition,[3]; [7],88.4 ± 7.8%
CCCCCCCCNC(C)C(O)c1ccc(SC(C)C)cc1 (configuration not stated) [Suloctidil],percent growth inhibition of drug alone,[2]; 7 µM,-1.6 ± 0.96%
same,percent growth inhibition of drug alone,[2]; 20 µM,-1.21 ± 1.4%
same,percent growth inhibition,[3]; [6],3.9 ± 5.4%
same,percent growth inhibition,[3]; [7],94.63 ± 0.84%
CCN1CCCC1CNC(=O)c1cc(S(N)(=O)=O)ccc1OC (configuration not stated) [Sulpiride],percent growth inhibition of drug alone,[2]; 7 µM,-2.88 ± 3.1%
same,percent growth inhibition of drug alone,[2]; 20 µM,-3.73 ± 0.65%
same,percent growth inhibition,[3]; [7],-7.13 ± 1.4%
O=C1NCCN1c1ncc([N+](=O)[O-])s1 [Niridazole],percent growth inhibition of drug alone,[2]; 7 µM,9.23 ± 8.8%
same,percent growth inhibition of drug alone,[2]; 20 µM,74.9 ± 13%
same,percent growth inhibition,[3]; [8],38.6 ± 6.3%
same,percent growth inhibition,[3]; [5],95.7 ± 4.1%
CCCCC(CC)CNC(=N)NC(=N)NCCCCCCNC(=N)NC(=N)NCC(CC)CCCC (configuration not stated) [Alexidine dihydrochloride],percent growth inhibition,[3]; [9],99.739 ± 0.078%
CC1COc2c(N3CCN(C)CC3)c(F)cc3c(=O)c(C(=O)O)cn1c23 (configuration not stated) [Ofloxacin],percent growth inhibition,[3]; [9],96.7 ± 3.1%
